Records with an inconclusive call do not appear. The source made the active and inactive calls.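 How the source made its calls, unless noted: active means normalized viability below 100% at a tested concentration; inactive means the rest.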
How the values were obtained:
[1] = Wnt pathway potentiators raising nuclear beta-catenin – imaging, WNT3A-conditioned medium, mouse C2C12, NPC library, primary screen (AID 1117326; in the data active means nuclear beta-catenin stimulation mostly above about 4.2%, no sharp cut-off; inactive means mostly below about 10%); conditions: stronger effect = higher value
[2] = stimulators of insulin release from INS-1E, primary screen, cell-based, 5 mM glucose, NPC library (AID 1117329;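 active means compound raises insulin release from rat beta cells at 5 mM glucose, no numeric limit stated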); conditions: rat INS-1E insulin secretion, at 10 µM, stronger effect = higher value
[3] = growth inhibition of GSK3B-pretreated HCT116 cells – cell-based, CellTiter-Glo, 0.2 to 20 µM (AID 1117336;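 active means compounds lowering colon cancer cell viability after pretreatment blocking the GSK3B kinase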); conditions: HCT116 viability after GSK3B inhibitor, at 20 µM, stronger effect = higher value
[4] = inhibition of endothelial tube formation, primary screen, imaging, VEGF stimulated, CD31 staining, tube area, NPC library (AID 1117340;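 active means compound that reduces growth-factor-driven endothelial tube area in a mixed cell culture, no cutoff stated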); conditions: VEGF-stimulated ADSC/ECFC co-culture, at 10 µM, stronger effect = higher value
[5] = GLP1 release stimulators, primary, NCI-H716, NPC library (AID 1117341;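 active means compound raises GLP1 secretion from the human gut endocrine cells, with no numeric limit stated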); conditions: NCI-H716 cells, at 10 µM, stronger effect = higher value
[6] = HCT116 colon cancer cell growth inhibition, primary screen, CellTiter-Glo luminescence, NPC library (AID 1117342;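 active means compounds that lower survival of HCT116 colon cancer cells in the luminescence readout, no numeric limit stated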); conditions: at 20 µM (top of the series)
[7] = reduced SW480 viability measured with CellTiter-Glo, NPC library, primary (AID 1117343;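 active means compounds that lower viability of the colon cancer cells in the luminescence readout, with no numeric limit stated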); conditions: CellTiter-Glo luminescence; at 20 µM (top of the series) unless noted
[8] = NPC library primary testing for decreased DLD-1 cell viability via CellTiter-Glo (AID 1117346;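 active means compounds that lower survival of DLD-1 colon cancer cells in the luminescence readout, no cutoff given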); conditions: DLD-1 viability, CellTiter-Glo luminescence; at 20 µM (top of the series)
[9] = viability loss in pontine glioma line – cell-based, JHH-DIPG-1, MIPE4.0, CellTiter-Glo, qHTS, dose response (AID 1347062; cut-off not given, nearly all actives have AC50 up to about 27 µM;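 on AC50: cells exposed to compound for two days before readout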); conditions: JHH-DIPG-1 viability, CellTiter-Glo ATP luminescence
[10] = viability loss in pontine glioma line – cell-based, SU-DIPG-IV, MIPE4.0, CellTiter-Glo, qHTS, dose response (AID 1347063; cut-off not given, nearly all actives have AC50 up to about 30 µM;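 further: compound exposure lasted 48 hours before the viability readout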); conditions: CellTiter-Glo ATP luminescence
[11] = viability loss with induced miR-34 in A549 – imaging, A549 dox-inducible miR-34, nuclei and caspase counts, primary screen (AID 1347080;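 active means compounds whose cell count with miR-34 switched on is under 0.7 times the count with it off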); conditions: A549 miR-34 inducible, Hoechst nuclei count, 48 h
[12] = MELAS cybrid and Rieske KO viability enhancers – cell-based, MELAS cybrids, Rieske KO mouse fibroblasts, CellTiter-Glo, primary screen (AID 1508586;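 active means mean z-score across replicates of 1.96 or higher in either the MELAS or the Rieske mutant cell line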;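 further: z relative to plate mean and SD of compound and empty wells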); conditions: low glucose
[13] = target: NAD(+) hydrolase SARM1 (Homo sapiens) (UniProt Q6SZW1); assay: blocking NAD cleavage by SARM1 SAM-TIR – cell lysate, NAD-Glo luminescence (AID 1508614;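 active means compound whose remaining NAD level is above about 45 nM, limit read from the data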); conditions: SAM-TIR HEK293T lysate NADase, at 1 µM, stronger effect = higher value
[14] = growth inhibition, single agents and combos, ICB984, cell-based, cisplatin or BGB combos, synergistic combos for chromothripsis tumors (AID 1671451; call rule not given here;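 further: cells exposed for 96 hours before readout; 0% = vehicle DMSO and 100% = killing by high DMSO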); conditions: ICB984 medulloblastoma cells, drug combinations, stronger effect = higher value
[15] = drug combination growth inhibition, ovarian cancer – cell-based, oncology-focused library, rucaparib conditional, profiling panel (AID 1508598); conditions: patient-derived ovarian cancer cells, CellTiter-Glo viability, 144 h, stronger effect = lower value
[16] = stronger effect = lower value, cell number ratio, induced over uninduced
[17] = measured here: relative caspase fold change +Dox/-Dox
[18] = measured here: total cells with miR-34 induction, stronger effect = lower value
[19] = measured here: total cells without miR-34 induction
[20] = MELAS cybrid survival, CellTiter-Glo 48 h, stronger effect = higher value
[21] = Rieske KO mouse fibroblast survival, CellTiter-Glo 72 h

NAD(+) hydrolase SARM1 (Homo sapiens), sequence (Q6SZW1 whole entry, looked up): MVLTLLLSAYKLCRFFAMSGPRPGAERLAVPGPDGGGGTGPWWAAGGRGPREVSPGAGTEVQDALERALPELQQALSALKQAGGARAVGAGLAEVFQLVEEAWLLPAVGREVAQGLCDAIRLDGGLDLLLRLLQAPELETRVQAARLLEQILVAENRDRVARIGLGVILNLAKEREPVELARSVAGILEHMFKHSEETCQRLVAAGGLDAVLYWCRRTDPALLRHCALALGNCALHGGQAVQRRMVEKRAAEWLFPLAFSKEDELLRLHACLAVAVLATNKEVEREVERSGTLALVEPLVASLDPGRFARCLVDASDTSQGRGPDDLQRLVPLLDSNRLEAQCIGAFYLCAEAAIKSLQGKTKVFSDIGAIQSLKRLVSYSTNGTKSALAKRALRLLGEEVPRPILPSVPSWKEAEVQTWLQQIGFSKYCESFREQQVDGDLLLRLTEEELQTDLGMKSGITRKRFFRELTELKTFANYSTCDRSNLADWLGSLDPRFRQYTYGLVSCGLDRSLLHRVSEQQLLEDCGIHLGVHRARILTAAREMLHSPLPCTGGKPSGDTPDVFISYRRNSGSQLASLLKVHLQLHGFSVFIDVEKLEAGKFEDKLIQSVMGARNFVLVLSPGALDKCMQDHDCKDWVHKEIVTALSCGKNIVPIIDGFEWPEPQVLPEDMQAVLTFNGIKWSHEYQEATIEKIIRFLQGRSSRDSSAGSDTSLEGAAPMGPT

NC(=O)Cc1cccc(C(=O)c2ccccc2)c1N
inactive: nuclear beta-catenin stimulation ([1]; at 10 µM) 3% | insulin secretion stimulation [2] -0.1% | viability decrease [3] 4.9% | tube area decrease [4] 12.4% | GLP1 secretion stimulation [5] -1.1% | inhibition of viability [6] -6.03% | viability decrease (inhibition) [7] -28.7% | viability decrease (inhibition) [8] 6.9% | outcome [9] | outcome [10] | fold change [11, 16] 0.902 | z-score [12, 20] -0.418
-0.195: z-score [12, 21]
7400: cell count [11, 18]
0.903: fold change [11, 17]
2.6%: nuclear beta-catenin stimulation ([1]; stimulation, at 2 µM)
8200: cell count [11, 19]

O=c1[nH]c(=O)n([C@H]2C[C@H](O)[C@@H](CO)O2)cc1C(F)(F)F
-36.1%: inhibition ([14]; cisplatin combo, at 0.5 µM)
-29.6%: inhibition ([14]; cisplatin combo, at 5 µM)
1.84: z-score [12, 21]
-24%: inhibition ([14]; BGB IC40 combo, at 0.05 µM)
inactive: insulin secretion stimulation [2] 1.1% | GLP1 secretion stimulation [5] -3.2% | outcome [9] | z-score [12, 20] 0.972 | remaining NAD [13] 10 nM | inhibition ([14]; at 0.5 µM) -27.9%
-27.5%: inhibition ([14]; cisplatin combo, at 0.05 µM)
39%: nuclear beta-catenin stimulation ([1]; stimulation, at 2 µM)
-19.3%: inhibition ([14]; measured here: 5 uM single agent, at 5 µM)
active: nuclear beta-catenin stimulation ([1]; at 10 µM) 44.5% | viability decrease [3] 84.6% | tube area decrease [4] 99.5% | inhibition of viability [6] 84% | viability decrease (inhibition) [7] 98.1% | viability decrease (inhibition) [8] 41.5%
-34.3%: inhibition ([14]; BGB IC40 combo, at 0.005 µM)
-20%: inhibition ([14]; BGB IC20 combo, at 0.005 µM)

COc1cc(Nc2c(C#N)cnc3cc(OCCCN4CCN(C)CC4)c(OC)cc23)c(Cl)cc1Cl
-0.399: z-score [12, 21]
986: cell count [11, 18]
active: viability decrease [3] 110% | GLP1 secretion stimulation [5] 47.9% | inhibition of viability [6] 113% | viability decrease (inhibition) [7] 132% | viability decrease (inhibition) [8] 102% | AC50 [9] 20.9 µM | AC50 [10] 20.9 µM | z-score [12, 20] 2.73 | viability ([15]; at 0.000305 µM, OCI-P5x cells, with rucaparib 20 µM, 100% = cells with rucaparib alone) 88.1% | viability ([15]; at 0.000305 µM, OCI-P5x cells, without rucaparib) 68.6% | viability ([15]; at 0.00122 µM, OCI-P5x cells, with rucaparib 20 µM, 100% = cells with rucaparib alone) 87.4% | viability ([15]; at 0.00122 µM, OCI-P5x cells, without rucaparib) 30.3% | viability ([15]; at 0.0195 µM, OCI-P5x cells, with rucaparib 20 µM, 100% = cells with rucaparib alone) 96.8% | viability ([15]; at 0.0781 µM, OCI-P5x cells, with rucaparib 20 µM, 100% = cells with rucaparib alone) 94.7% | viability ([15]; at 0.313 µM, OCI-P5x cells, with rucaparib 20 µM, 100% = cells with rucaparib alone) 80.8% | viability ([15]; at 0.313 µM, OCI-P5x cells, without rucaparib) 91% | viability ([15]; at 1.25 µM, OCI-P5x cells, with rucaparib 20 µM, 100% = cells with rucaparib alone) 57.8% | viability ([15]; at 1.25 µM, OCI-P5x cells, without rucaparib) 95.2% | viability ([15]; at 5 µM, OCI-C5x cells, with rucaparib 10 µM, 100% = cells with rucaparib alone) 49.5% | viability ([15]; at 5 µM, OCI-C5x cells, without rucaparib) 61.4% | viability ([15]; at 5 µM, OCI-P5x cells, with rucaparib 20 µM, 100% = cells with rucaparib alone) 24.4% | viability ([15]; at 5 µM, OCI-P5x cells, without rucaparib) 42%
0.682: fold change [11, 17]
1100: cell count [11, 19]
-1%: nuclear beta-catenin stimulation ([1]; stimulation, at 2 µM)
inactive: nuclear beta-catenin stimulation ([1]; at 10 µM) 17.6% | insulin secretion stimulation [2] 2.2% | tube area decrease [4] 1.5% | fold change [11, 16] 0.893 | viability ([15]; at 0.000305 µM, OCI-C5x cells, with rucaparib 10 µM, 100% = cells with rucaparib alone) 120% | viability ([15]; at 0.000305 µM, OCI-C5x cells, without rucaparib) 107% | viability ([15]; at 0.00122 µM, OCI-C5x cells, with rucaparib 10 µM, 100% = cells with rucaparib alone) 121% | viability ([15]; at 0.00122 µM, OCI-C5x cells, without rucaparib) 109% | viability ([15]; at 0.00488 µM, OCI-C5x cells, with rucaparib 10 µM, 100% = cells with rucaparib alone) 119% | viability ([15]; at 0.00488 µM, OCI-C5x cells, without rucaparib) 107% | viability ([15]; at 0.00488 µM, OCI-P5x cells, with rucaparib 20 µM, 100% = cells with rucaparib alone) 101% | viability ([15]; at 0.00488 µM, OCI-P5x cells, without rucaparib) 102% | viability ([15]; at 0.0195 µM, OCI-C5x cells, with rucaparib 10 µM, 100% = cells with rucaparib alone) 122% | viability ([15]; at 0.0195 µM, OCI-C5x cells, without rucaparib) 104% | viability ([15]; at 0.0195 µM, OCI-P5x cells, without rucaparib) 102% | viability ([15]; at 0.0781 µM, OCI-C5x cells, with rucaparib 10 µM, 100% = cells with rucaparib alone) 132% | viability ([15]; at 0.0781 µM, OCI-C5x cells, without rucaparib) 111% | viability ([15]; at 0.0781 µM, OCI-P5x cells, without rucaparib) 103% | viability ([15]; at 0.313 µM, OCI-C5x cells, with rucaparib 10 µM, 100% = cells with rucaparib alone) 125% | viability ([15]; at 0.313 µM, OCI-C5x cells, without rucaparib) 101% | viability ([15]; at 1.25 µM, OCI-C5x cells, with rucaparib 10 µM, 100% = cells with rucaparib alone) 113% | viability ([15]; at 1.25 µM, OCI-C5x cells, without rucaparib) 108%

— PubChem BioAssay
